# Source: PubChem BioAssay AID2174 (The Scripps Research Institute Molecular Screening Center, 2009)
# Hit rate of the full screen: of about 320,000 compounds, about 500 (0.16%) were called active.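 Rule for the calls: active = inhibition above the mean of all tested compounds plus 3 SD, set per campaign (cut at about 14% in these data); inactive = the rest.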 For the sample, actives were picked, then their nearest neighbours and some compounds at random.
# Target: Acyl-protein thioesterase 1 (Homo sapiens) (UniProt O75608)
# Experiment: LYPLA1 inhibitors, primary screen, counter-screen for PME1 inhibitor project, biochemical, fluorescence polarization, FP-Rh probe ABPP (AID 2174);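 note: inhibitors block serine hydrolase probe labeling of LYPLA1 so polarization falls; 0% = enzyme with DMSO and 100% = wells lacking LYPLA1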
# Conditions: recombinant LYPLA1, FP-Rh probe fluorescence polarization; at 5.9 µM; active compounds read high
# Acyl-protein thioesterase 1 (Homo sapiens), sequence (O75608 whole entry, looked up): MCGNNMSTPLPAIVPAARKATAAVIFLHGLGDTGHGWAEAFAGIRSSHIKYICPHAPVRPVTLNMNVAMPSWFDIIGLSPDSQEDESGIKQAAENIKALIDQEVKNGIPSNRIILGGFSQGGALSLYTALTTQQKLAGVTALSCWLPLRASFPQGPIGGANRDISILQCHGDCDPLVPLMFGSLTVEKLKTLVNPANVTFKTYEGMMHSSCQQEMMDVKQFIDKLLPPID
row,Compound,inhibition
1,C=CCSC(CC)(CC)C(N)=O,6.47% (inactive)
2,CC(=O)N1CCN(C(=O)c2cc(-c3ccc(Cl)s3)nc3ccccc23)CC1,-4.07% (inactive)
3,Cc1ccc(OCc2cc(C(=O)N(C)CCc3ccccc3)no2)cc1C,2.48% (inactive)
4,COc1ccccc1C(=O)NC(CCSC)C(=O)N1CCN(C(C)=O)CC1 (centres undefined),-1.6% (inactive)
5,Cc1ccc(NC(=O)c2ccc(CSc3ncnc4nc[nH]c34)cc2)c(C)c1,-1.38% (inactive)
6,CCCCn1c(N)c(N(CCC(C)C)C(=O)c2ccc([N+](=O)[O-])o2)c(=O)[nH]c1=O,-7.18% (inactive)
7,COc1ccccc1C(=O)NC(CCSC)C(=O)NNC(=O)c1ccccc1C (centres undefined),2.08% (inactive)
8,Cc1cc(OCC(=O)N2CCN(c3ncccn3)CC2)ccc1Cl,-2.47% (inactive)
9,Cc1ccc(S(=O)(=O)N2CCC(C(=O)N[C@@H](C)C(=O)NCc3ccco3)CC2)cc1,48% (active)
10,C=C(C)CSc1nc(N)c2c3c(sc2n1)CCC3,-2.73% (inactive)
11,CC1Cn2c(nnc2-c2cccs2)S1 (centres undefined),-1.86% (inactive)
12,CC(C)CCNC(=O)CCNS(=O)(=O)c1ccc(Cl)cc1,-1.02% (inactive)
13,CCCCN(C(=O)/C=C/c1ccco1)c1c(N)n(CC(C)C)c(=O)[nH]c1=O,-1.43% (inactive)
14,CC(=O)Nc1ccc(N2C(=O)C3C4CC(=O)C(c5ccccc54)C3C2=O)cc1 (centres undefined),1.72% (inactive)
15,CCOc1ccc(S(=O)(=O)N2CCCC(C(=O)N3CCC(C(N)=O)CC3)C2)cc1Cl (centres undefined),-0.84% (inactive)
16,O=C(CSc1nnc(-c2ccoc2)o1)N1CCOCC1,-2.17% (inactive)
17,COc1cccc(NC(=O)N2C3CCCC2CC(NC(C)=O)C3)c1 (centres undefined),-0.11% (inactive)
18,O=C(CCCn1c(SCC(=O)c2ccccc2)nc2ccccc2c1=O)NCC1CCCO1 (centres undefined),2.13% (inactive)
19,Cc1ccccc1C(=O)NC(=S)NC1CC1,-2.2% (inactive)
20,Cn1ccc(=NC=C(C#N)C#N)c2ccccc21,-3.88% (inactive)
21,O=C(Nc1nnc(C2COc3ccccc3O2)o1)c1ccc(F)cc1 (centres undefined),-3.93% (inactive)
22,CCOc1ccc(N2CC(C(=O)NCCN3C(=O)S/C(=C\c4cccnc4)C3=O)CC2=O)cc1 (centres undefined),7.93% (inactive)
23,COc1ccc(N2CC(C(=O)NCCN3C(=O)S/C(=C\c4cccnc4)C3=O)CC2=O)c(OC)c1 (centres undefined),67.3% (active)
24,O=[N+]([O-])c1ccc(N(CCO)Cc2ccccc2)c([N+](=O)[O-])c1,-0.28% (inactive)
